The values that follow come from PubChem BioAssay (EPA / NIEHS).

Read-out in assay [1]: Vascular endothelial growth factor receptor 2 (Homo sapiens) (UniProt P35968)
Description: BSK_4H_VEGFRII: BioMAP Diversity Plus: 4H Assay for Vascular endothelial growth factor receptor 2 (VEGFR2) Biomarker Activity (AID 2283031). Conditions: primary human endothelial cells (HUVEC); actives raise or lower the signal. An outline of the steps: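 ELISA read-out of VEGFRII in primary human umbilical vein endothelium, taken 24 h after chemical treatment. Responses are expressed relative to DMSO, with bidirectional fitting.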

Read-out in assay [2]: Human Leukocyte Antigen - DR isotype (HLADR), HLA-DRA (gene 3122)
The experiment in a line: BSK_BE3C_HLADR: BioMAP Diversity Plus: BE3C Assay for Human Leukocyte Antigen - DR isotype (HLADR) Biomarker Activity (AID 2283032). Conditions: primary human bronchial epithelial cells; actives raise or lower the signal. The essentials: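 Human primary bronchial epithelial cells (BE3C system) exposed to compound for 24 hours; cell-surface HLA-DR measured by ELISA, fitted bidirectionally relative to DMSO. Total protein by SRB in parallel cultures tracked cytotoxicity.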

Read-out in assay [3]: Vascular cell adhesion molecule 1 (VCAM1), VCAM1 (gene 7412)
Description: BSK_4H_VCAM1: BioMAP Diversity Plus: 4H Assay for Vascular cell adhesion molecule 1 (VCAM1) Biomarker Activity (AID 2283033). The note with it: primary human endothelial cells (HUVEC); actives raise or lower the signal. The essentials:
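Primary human umbilical vein endothelial cells, 4H stimulation system, treated for 24 h; cell-surface VCAM-1 quantified by ELISA. Bidirectional fitting against DMSO; cytotoxicity tracked by SRB total-protein staining in parallel cultures.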

Read-out in assay [4]: Interferon-gamma inducible Protein 10 (IP10), CXCL10 (gene 3627)
The experiment in a line: BSK_BE3C_IP10: BioMAP Diversity Plus: BE3C Assay for Interferon-gamma inducible Protein 10 (IP10) Biomarker Activity (AID 2283034). Conditions: primary human bronchial epithelial cells; actives raise or lower the signal. An outline of the steps:
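Primary human bronchial epithelial cells, with IP-10 measured by ELISA 24 hours after chemical dosing. Bidirectional fit against DMSO; cytotoxicity checked by SRB total protein staining in parallel cultures.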

Read-out in assay [5]: Monokine induced gamma interferon (MIG), CXCL9 (gene 4283)
Description: BSK_BE3C_MIG: BioMAP Diversity Plus: BE3C Assay for Monokine induced gamma interferon (MIG) Biomarker Activity (AID 2283035). The note with it: primary human bronchial epithelial cells; actives raise or lower the signal. An outline of the steps: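 ELISA read-out of MIG in human lung bronchial epithelial primary cultures, 24 h post-dosing. Bidirectional curve fit vs DMSO baseline.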

Read-out in assay [6]: Transforming growth factor beta 1 (TGFb1), TGFB1 (gene 7040)
Description: BSK_BE3C_TGFb1: BioMAP Diversity Plus: BE3C Assay for Transforming growth factor beta 1 (TGFb1) Biomarker Activity (AID 2283036). The note with it: primary human bronchial epithelial cells; actives raise or lower the signal. An outline of the steps:
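Primary human bronchial epithelial cells dosed with chemical; TGF-b1 measured by ELISA 24 h after dosing. Bidirectional curve fitting against DMSO negative control; SRB total-protein staining in parallel cultures gauged cytotoxicity.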

Read-out in assay [7]: Plasminogen activator inhibitor-1 (PAI1), SERPINE1 (gene 5054)
Description: BSK_BE3C_PAI1: BioMAP Diversity Plus: BE3C Assay for Plasminogen activator inhibitor-1 (PAI1) Biomarker Activity (AID 2283037). Conditions: primary human bronchial epithelial cells; actives raise or lower the signal. An outline of the steps: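 Primary human bronchial epithelial cells (BE3C system) exposed 24 h; PAI-1 quantified by ELISA. Parallel sulforhodamine B staining of total protein flags cytotoxicity. Bidirectional fit versus DMSO.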

Read-out in assay [8]: urokinase plasminogen activator (uPA), PLAU (gene 5328)
Description: BSK_BE3C_uPA: BioMAP Diversity Plus: BE3C Assay for urokinase plasminogen activator (uPA) Biomarker Activity (AID 2283038).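 As to outcome: uPA protein level quantified by ELISA in cell cultures; uPA read one day after compound addition.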 The note with it: primary human bronchial epithelial cells; actives raise or lower the signal. An outline of the steps: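 Bronchial epithelial cells (human, primary); chemical 24 h; uPA by ELISA; bidirectional fit vs DMSO. SRB (0.1%, after 10% TCA fixation, 560 nm) in parallel cultures for cytotoxicity.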

Read-out in assay [9]: Urokinase-type plasminogen activator receptor (uPAR), PLAUR (gene 5329)
The experiment in a line: BSK_BE3C_uPAR: BioMAP Diversity Plus: BE3C Assay for Urokinase-type plasminogen activator receptor (uPAR) Biomarker Activity (AID 2283039).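 Also: uPAR protein level measured by ELISA on the cells; cells exposed to compound for one day before measurement.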 Conditions: primary human bronchial epithelial cells; actives raise or lower the signal. The essentials: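 Primary human bronchial epithelial cells dosed for 24 h; uPAR quantified by ELISA with bidirectional fitting against DMSO. Overt cytotoxicity assessed in parallel cultures by SRB total-protein staining (0.1% SRB, 560 nm).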

Read-out in assay [10]: Interleukin-6 (IL6), IL6 (gene 3569)
The experiment in a line: BSK_CASM3C_IL6: BioMAP Diversity Plus: CASM3C Assay for Interleukin-6 (IL6) Biomarker Activity for (AID 2283040). The note with it: primary human coronary artery smooth muscle cells; actives raise or lower the signal.

Read-out in assay [11]: Tissue plasminogen activator (tPA), PLAT (gene 5327)
The experiment in a line: BSK_BE3C_tPA: BioMAP Diversity Plus: BE3C Assay for Tissue plasminogen activator (tPA) Biomarker Activity (AID 2283041).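 Also: tPA level quantified by ELISA one day after compound addition.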 Conditions: primary human bronchial epithelial cells; actives raise or lower the signal. The essentials: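 Primary human bronchial epithelial cells in the BE3C system, exposed to compound for 24 h. tPA was quantified by ELISA; DMSO served as baseline, with gain or loss of signal fitted. Cytotoxicity checked in parallel cultures by SRB total-protein staining.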

Read-out in assay [12]: Interleukin-8 (IL8), CXCL8 (gene 3576)
Description: BSK_CASM3C_IL8: BioMAP Diversity Plus: CASM3C Assay for Interleukin-8 (IL8) Biomarker Activity (AID 2283042).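 Also: IL-8 protein level quantified by ELISA.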 Conditions: primary human coronary artery smooth muscle cells; actives raise or lower the signal.

Read-out in assay [13]: Human Leukocyte Antigen - DR isotype (HLADR), HLA-DRA (gene 3122)
The experiment in a line: BSK_CASM3C_HLADR: BioMAP Diversity Plus: CASM3C Assay for Human Leukocyte Antigen - DR isotype (HLADR) Biomarker Activity (AID 2283043).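 Also: cell-surface HLA-DR protein level quantified by ELISA.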 Conditions: primary human coronary artery smooth muscle cells; actives raise or lower the signal.

Read-out in assay [14]: Macrophage colony-stimulating factor (MCSF), CSF1 (gene 1435)
Description: BSK_CASM3C_MCSF: BioMAP Diversity Plus: CASM3C Assay for Macrophage colony-stimulating factor (MCSF) Biomarker Activity (AID 2283044).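 Also: M-CSF protein amount quantified by ELISA after 24 h exposure.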 Conditions: primary human coronary artery smooth muscle cells; actives raise or lower the signal.

Read-out in assay [15]: Low-density lipoprotein receptor (LDLR), LDLR (gene 3949)
The experiment in a line: BSK_CASM3C_LDLR: BioMAP Diversity Plus: CASM3C Assay for Low-density lipoprotein receptor (LDLR) Biomarker Activity (AID 2283045).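 Also: LDLR protein level on the cell surface quantified by ELISA.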 Conditions: primary human coronary artery smooth muscle cells; actives raise or lower the signal.

Read-out in assay [16]: Monocyte Chemoattractant Protein-1 (MCP1), CCL2 (gene 6347)
Description: BSK_CASM3C_MCP1: BioMAP Diversity Plus: CASM3C Assay for Monocyte Chemoattractant Protein-1 (MCP1) Biomarker Activity (AID 2283046).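 Also: MCP-1 level quantified by ELISA 24 h after dosing.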 The note with it: primary human coronary artery smooth muscle cells; actives raise or lower the signal.

The nature of assay [17]: BSK_CASM3C_Proliferation: Cell Proliferation Assessment in the BioMAP Diversity Plus: CASM3C Assay (AID 2283047).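 Also: sulforhodamine B total protein stain as relative cell number at 560 nm; sub-confluent cells exposed 48 h before staining; fitted both ways against DMSO so gain or loss of cell number.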 The note with it: primary human coronary artery smooth muscle cells.
Read-out in assay [18]: Monokine induced gamma interferon (MIG), CXCL9 (gene 4283)
The experiment in a line: BSK_CASM3C_MIG: BioMAP Diversity Plus: CASM3C Assay for Monokine induced gamma interferon (MIG) Biomarker Activity (AID 2283048).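 Also: MIG protein level measured by ELISA.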 The note with it: primary human coronary artery smooth muscle cells; actives raise or lower the signal.

Read-out in assay [19]: serum amyloid A (SAA), SAA1 (gene 6288)
Description: BSK_CASM3C_SAA: BioMAP Diversity Plus: CASM3C Assay for serum amyloid A (SAA) Biomarker Activity (AID 2283049).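 Also: SAA protein level quantified by ELISA.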 Conditions: primary human coronary artery smooth muscle cells; actives raise or lower the signal.

Assay [20] in a line: BSK_CASM3C_SRB: Viability Assessment in the BioMAP Diversity Plus: CASM3C Assay (AID 2283050). Conditions: primary human coronary artery smooth muscle cells.

The source made the active and inactive calls. The calls were made as follows: active = hit-call score of the fitted dose curve at least 0.9, where 1 is the maximum; inactive = score below 0.9.

Take `Cc1ccc(N(C)C)cc1`: the outcome in [1], in assay [2], in assay [3], in assay [4], in assay [5] and in assay [6] was inactive. The result in assay [7], in assay [8], in [9], in assay [10], in [11] and in [12] was inactive. Also, the result in [13], in [14], in assay [15], in assay [16], in assay [17] and in [18] was inactive. For the same compound, the outcome in assay [19] and in assay [20] was inactive.
As to `CCCCCC(=O)O`, the outcome in [1], in assay [2], in assay [3], in assay [4], in assay [5] and in assay [7] was inactive. The outcome in assay [8], in [9], in [10], in assay [11], in assay [12] and in assay [13] was inactive. In addition, the outcome in [14], in assay [15], in [16], in [17], in assay [18] and in [19] was inactive. In addition, the result in assay [20] was inactive.
As usually defined, the AC50 is the concentration giving half of the maximal activity seen. On to `Oc1ccc2ccccc2c1N=Nc1ccccc1`, for which the result in assay [1], in assay [2], in [4], in [5], in assay [6] and in [7] was inactive. Also, the result in assay [9], in assay [10], in assay [11], in assay [12], in [13] and in [14] was inactive. The result in assay [15], in [16], in [17], in [18], in assay [19] and in [20] was inactive. The AC50 is 0.386 µM (active) in assay [3] and 2.47 µM (active) in assay [8].
On to `CCCCc1ccc2c(n1)[C@@H](c1ccc(OC)cc1C[C@H](C)C(=O)O)[C@H](C(=O)O)[C@H]2c1ccc2c(c1)OCO2`, for which the outcome in assay [1], in assay [2], in assay [3], in assay [4], in assay [5] and in assay [7] was inactive. Also, the result in assay [8], in [9], in assay [10], in assay [11], in [12] and in assay [13] was inactive. Further, the result in assay [14], in assay [15], in assay [16], in [17], in assay [18] and in assay [19] was inactive. For the same compound, the result in assay [20] was inactive.
Consider `NS(=O)(=O)c1cc2c(cc1Cl)NCNS2(=O)=O`, for which the result in assay [1], in assay [2], in assay [3], in [4], in assay [5] and in [6] was inactive. For the same compound, the outcome in [7], in assay [8], in [9], in [10], in assay [11] and in [12] was inactive. Also, the outcome in assay [13], in assay [14], in assay [15], in [16], in assay [17] and in assay [18] was inactive. The outcome in assay [19] and in assay [20] was inactive.
Regarding `Nc1nc(N)c2nc(CNc3ccc(C(=O)N[C@@H](CCC(=O)O)C(=O)O)cc3)cnc2n1`, the result in assay [1], in [2], in [3], in assay [4], in assay [5] and in assay [7] was inactive. In addition, the result in assay [8], in assay [9], in assay [10], in assay [11], in [12] and in assay [13] was inactive. For the same compound, the result in assay [14], in [15], in assay [16], in [17], in [18] and in assay [19] was inactive. The result in assay [20] was inactive.
